# The supplement of paper PMC11417369
# Whole data set: some 25,000 sequences, median “ln(normalized median fluorescence intensity)” near 7.1, cut for the highest 2% near 10. This excerpt belongs to a sample that is enriched for the highest values.
# Tested on: PfSIP2 AP2 domain 1 (GST-tagged)
# Assay: gcPBM binding intensity (ln(normalized median fluorescence intensity)); higher = stronger DNA binding
# Procedure, shortened: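 An Agilent 4 × 180k array of primer-extended double-stranded 36-bp intergenic genomic probes, with negative controls, was incubated for 1 h with GST-tagged P. falciparum DNA-binding domains expressed in E. coli. Alexa488 anti-GST antibody detected bound protein, scanned at 488 nm. Binding intensity is the highest Masliner-normalised natural-log median intensity across replicate spots of either probe orientation.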
row,Sequence,gcPBM binding intensity (ln)
1,AAAAATATAATATAATGTACACATAAACAAAAAAAA [XGTACX_site3658],7.04
2,AACAAATATATTAACACACAAACATATAAACCAATG [CACACA_site3970],7.19
3,TTTTTTTTTTTTTTGTGTACATATAATGCACATTAT [XGTACX_site6505],8.07
4,ATTCTAAATATCAGTGCACACATTTCTACGCAAAGT [CACACA_site474],9.9
5,TTATAAAAGACAAAAGTGCATATATACATATGTATA,8.27
6,GAAATTTTTAATGTGGTGCACAGGAAATTTTTTCTT,11
7,AGAAAAATTCTAAGAACATGCAAAAAAATAAAAAAA [TGCATGCA_site293],6.84
8,CATCTCATATTTTGAAGTACTAAGAAAAGATATAAA [XGTACX_site6867],7.07
9,ATTTTCACCTGAACGGTGCATATTTAATTTTAGGTT,10.5
10,AATATTGCACCATTTTGTACATAATATATTCAAATA [XGTACX_site475],10.7
11,TGCGGAAATAAGTGCACACATAGATATATGTATTTT [CACACA_site3689],10.8
12,CAATATATTATATGGGTGCAAACCACATATAAATAA,10.9
13,TCCTTATATTTGCACACACACACAAGAAAATGAAAA [CACACA_site6613],8.3
14,AATAAAAAAAAAAATAATATATATGTATAAATATAT [CACACA_negctrl_site1561],6.83
15,ATTTTATTTTATTAAGTGCAAAAAAAAAAAAAGAAA,8.24
16,TTTTAATTTATTTATGCACACATATATAATTACACA [CACACA_site8126],7.52
17,TGTAATATGAAATGTGTACACACGCACCCACAAAAA [CACACA_site8948],10.9
18,ATTTTATATACAAAATGTACATATTTATTATATATG [XGTACX_site6732],6.99
19,TTTTTGTTATTATGTGTGCACATATATATATATATA,9.79
20,ATACATATAGGATGCACACATAATTCAAATACAATA [CACACA_site651],7.73
21,TATGAACACCAACACACACACAAAAAAAAAAAAAAA [CACACA_site2013],7.3
22,TGTTTTGTTGTGTATTGTACTAATATAAATATATAA [XGTACX_site1852],7.41
23,CACCCTTTGTTTTAGAGTACATATGTATATACGTAA [XGTACX_site7964],7.53

row,Sequence,gcPBM binding intensity (ln)
1,TATGTTTTATATAAGATGCACTTTTGTTATGCTTCA,8.55
2,TACATGTATAATATAATACACACTATATAATATACA [CACACA_site2239],6.92
3,TTCTTTGTAGTATATTAACACACAACTGTTTATAAT [CACACA_site9305],7.27
4,ATGGTATAAAAAAATACACACTTATATATATTCTTA [CACACA_site4427],6.86
5,ATATTTAAAGAATAAGTGCAAAATGTAATTAATTTT [GTGCAC_site9901],7.91
6,AAACAAAAAAGAAACACACACTAATTAAATTTTCTT [CACACA_site4746],6.74
7,AAAATAAATAAATATACACACCATATATATATTTTT [CACACA_site5573],6.88
8,TAAATATATATATGTGTGCACTTCTTCATTTTAATA [GTGCAC_site9537],9.97
9,TCGTGAATGATTTAAGTACACACCGGTATTTATTCA [CACACA_site1564],6.74
10,AAAAAGAACACAAAAAGTACAAAAATTATAATGATA [XGTACX_site2676],6.98
11,CTTTTAGAATAATCAGTGCAAAAAAAAAAAAAAAAA,8.42
12,TCATTAAAGGAAAAATGTACGTATAAATAAATATAT [XGTACX_site2587],7.07
13,AAATGTAATAATAAATGTACAAACATATATATGTAT [XGTACX_site8718],6.94
14,AATGATATATTTAAATGTACACATGAAATATAATAT [XGTACX_site2678],7.06
15,TTAACAAAACATAAGGTGCTTAAAATTTTATATCAC [GTGCAC_site9839],7.96
16,CCTAATTTTATTAGGGTGCATTTTTAGTTAAATATA,11.2
17,AAAAATAAAGGGTGTGCACACAAAAATATATATATA [CACACA_site1727],9.1
18,TAATATGAAAAGTGTACACACGCACAGACAAAAAAA [CACACA_site5594],7.33
19,CTTATAAGAATACTAGTGCACATAATTTAACGAAAA,10.6
20,TATGTAAAAAGAGAAAAAAAAAAGAACGATAATTTC [CACACA_negctrl_site946],6.58
21,ATCTATCATATTTATGCACACAAAAATAATTAATTC [CACACA_site8837],7.35
22,ATGTATATATTTACGTGTACATATTCATGTGATATC [XGTACX_site5871],7
23,ATAGATGCATATTATACACACATATGTAAATACATT [CACACA_site4691],7.06
